In all, about 330,000 compounds went through this assay and about 1,900 (0.58%) were called active. Inconclusive results (about 4%) are left out. Not all results are given here. Potency and affinity values are given separately. Values without a mark were called inactive. Cut-off read from the data, not from the text of the source: inconclusive = inhibition above about 70% without an active follow-up result; inactive = below that.

What is called inhibition is the change of the read-out against control, counted positive when it falls.

This experiment is described as follows: M. tuberculosis growth inhibition, HTS (AID 449762).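 Note: bacterial growth assessed after seven days of incubation.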 The note with it: M. tuberculosis H37Rv growth inhibition, 7H9 media; at 25 µM; active compounds read high.
As to `CCC1C(c2ccccc2)NC(c2ccccc2)CC1(O)c1ccc(F)cc1` (configuration not stated), the inhibition was 29.1%.
Under `CCN1CC(C)C(O)(c2ccccc2)CC1C` (configuration not stated) stands -1.44%.
In the case of `NC(=O)CC(NC(=O)Cc1cccc2ccccc12)c1ccc(N2CCC(Cc3ccccc3)CC2)c([N+](=O)[O-])c1` (configuration not stated) it was -0.77%.
In the case of `COc1ccc(CN(C)C(=O)c2ccc(NC(=O)CC3SC(N4CCCC4)=NC3=O)cc2)c(OC)c1` (configuration not stated) it was 7.53%; in that of `CC1CC(C)(C)CC2(C1)NC(=O)N(CC(=O)Nc1ccc(N3CCCCC3)cc1)C2=O` (configuration not stated), 5.59%.
For the molecule `C=C(C)CNC(=S)NN=C1c2ccccc2-c2ccccc21`, the inhibition is 12.3%.
In the case of `CC(C)NC(=S)NN=C1c2ccccc2-c2ccccc21` it was -0.95%; in that of `Cc1cc2c(cc(C(=O)O)n2C)s1`, -1.98%.
Turning to `CCN(CC)CCNC(=O)c1cc2c(-c3ccc(Cl)cc3)nn(C)c2s1`, the inhibition was 7.68%.
Under `CCN(CC)CCCNC(=O)c1cc2c(-c3ccc(Cl)cc3)nn(C)c2s1` stands 47.1%.
As to `c1ccc(-c2cc3ccccc3nc2N2CCCC2)cc1`, the inhibition is 4.32%.
In the case of `Clc1ccc(-c2cc3ccccc3nc2N2CCOCC2)cc1` it was 48.3%; in that of `Cc1ccc(NC(=O)COC(=O)CCc2ccc(S(=O)(=O)N3CCOCC3)cc2)cc1F`, 2.39%; in that of `O=C(O)c1ccccc1C(=O)NC1CCCCNC1=O` (configuration not stated), -1.29%.
For `OCCNCC(O)Cn1ccc2ccccc21` (configuration not stated), the inhibition is -2.23%.
Regarding `OC(CNc1ccccc1)Cn1ccc2ccccc21` (configuration not stated), the inhibition is 12.2%.
Turning to `CC(=O)c1ccc(C(=O)NC2CCCN(Cc3ccccc3F)C2)s1` (configuration not stated), the inhibition was -25.9%.
Regarding `Cc1cc(C)cc(NC(=O)CCn2cnc3cc(C)c(C)cc32)c1`, the inhibition was 62.6%.
In the case of `COc1ccc(C=C2C(=O)OC(C)(C)OC2=O)cc1OC` it was 5.49%.
In the case of `COc1ccc(/C=C2\Cc3ccccc3C2=O)cc1OC` it was 5.99%; in that of `CNC(=O)C(=O)NCC(c1cccs1)S(=O)(=O)c1ccc(F)cc1` (configuration not stated), -2.67%; in that of `Cc1ccc(C)c(N2CCN(C(=O)c3ccc(NC4=NC5CS(=O)(=O)CC5S4)cc3)CC2)c1` (configuration not stated), -1.31%.
In the case of `N#CC(C(=O)Nc1ccc(Cl)cc1)=C1Nc2ccccc2N1` it was 1.22%; in that of `N#CC(C(=O)Nc1cccc(Cl)c1)=C1Nc2ccccc2N1`, 2.4%; in that of `O=C(CCCN1C(=O)S/C(=C\C=C\c2ccccc2)C1=O)Nc1ccc(C(=O)O)cc1`, -3.27%.
For the molecule `O=C(COc1ccc(C(=S)N2CCOCC2)cc1Cl)Nc1ccccc1Cl`, the inhibition was 6.58%.
For the molecule `O=C(NNC(=O)C1CCN(S(=O)(=O)c2ccccc2C(F)(F)F)CC1)c1ccccc1O`, the inhibition is 6.28%.
For the molecule `COc1cccc(N2CCN(C(=O)CCNS(=O)(=O)c3ccc4c(c3)c(=O)n(C)c(=O)n4C)CC2)c1`, the inhibition was -0.56%.
Under `CCC(CC)c1nnc(NC(=O)c2cc([N+](=O)[O-])ccc2N2CCCCC2)s1` stands 9.65%; under `COc1ccc(Nc2nc(N)nc(CN3CCc4ccccc4C3)n2)cc1`, 7.44%.
As for `Cc1ccc(Nc2nc(N)nc(CN3CCN(C)CC3)n2)cc1`, the inhibition is -7.52%.
In the case of `CCC(C)c1ccc(OCC(=O)O)cc1` (configuration not stated) it was -1.06%; in that of `COC(=O)c1ccc(COC(=O)c2ccc(CO)cc2)o1`, 9.22%.
Regarding `CCOc1cc(C(N)=O)cc(Br)c1OC`, the inhibition is -2.81%.
For `CC(C)COC(=O)NCCCOC(=O)Nc1ccccc1`, the inhibition was 2.06%.
Under `Cc1ccc(C)c(NC(=O)CCc2c(C)nn(-c3ccc(N4CCCCC4)nn3)c2C)c1` stands -0.31%; under `COc1ccccc1CNC(=O)CSc1nc(C)cs1`, -6.19%.
In the case of `CN(CCOc1ccc(Cl)cc1)C(=O)CN1C(=O)NC2(CCCC2)C1=O` it was -10.9%.
For `Fc1ccc(OCCOCCN2CCNCC2)cc1`, the inhibition was -3.98%.
In the case of `COc1ccc(C[C@H]2CN3C(=NC[C@@H]3C)N2CCNC(=O)CCC2CCCCC2)cc1` it was -0.84%; in that of `COc1ccc(C[C@H]2CN3C(=NC[C@H]3C)N2CCNC(=O)CCC2CCCCC2)cc1`, 2.73%.
Under `O=C1C(Cc2ccccc2)Nc2ncnc(N3CCN(c4ccccc4)CC3)c2N1Cc1ccc(Br)cc1` (configuration not stated) stands 0.68%.
For `COc1ccc(C2CC(=O)C3=C(C2)Nc2ccccc2N(C(C)=O)C3c2ccco2)cc1` (configuration not stated), the inhibition is -14%.
For the molecule `O=C(c1ccc(F)cc1)C(CN1CCOCC1)c1ccccc1` (configuration not stated), the inhibition was 3.13%.
In the case of `CC(CN1CCOCC1)C(=O)c1ccccc1` (configuration not stated), the inhibition was 3.78%.
As to `COc1ccc(C(NC(=O)c2cccc(F)c2)c2ccccc2)cc1` (configuration not stated), the inhibition is -16.4%.
As for `C=CCn1cnc2c(nnn2-c2cc(C)cc(C)c2)c1=O`, the inhibition is 7.46%.
Turning to `Cc1ccc(C(=O)NN(CCC(=O)NC(C)(C)C)C2=NS(=O)(=O)c3ccccc32)cc1`, the inhibition is 3.72%.
For the molecule `CC1(C)CC(NC(=O)c2cccc(S(=O)(=O)N(Cc3ccccc3)c3ccccc3)c2)CC(C)(C)N1`, the inhibition is -5.74%.
In the case of `O=C(O)c1ccc(Cl)c(S(=O)(=O)N(Cc2ccccc2)c2ccccc2)c1` it was -3.72%.
Regarding `Cc1nn(CCCC(=O)N2CCN(c3ccc(F)cc3)CC2)c(C)c1[N+](=O)[O-]`, the inhibition is 2.18%.
Under `CCC(C)(C)c1ccc(OCC(=O)N(C)C)c(C(C)(C)CC)c1` stands -12.9%; under `Cc1cc[n+](CC[n+]2ccc(C)cc2)cc1`, -0.82%; under `CCc1ccc(C(=O)Nc2ccc3nc(C)ccc3c2)cc1`, 0.01%.
Under `CCc1nc2ccccc2c(C(=O)Nc2cccc(C)c2)c1C` stands 7.7%.
Under `CCc1nc2ccccc2c(C(=O)Nc2ccc(C)cc2)c1C` stands 4.44%.
Consider `CCOC(=O)C1CCCN(CC(O)COc2cccc(C)c2)C1` (configuration not stated), for which the inhibition was -3.72%.
Under `COc1ccccc1C(=O)N/C(=C\c1ccccc1)C(=O)NC(Cc1ccccc1)C(=O)O` (configuration not stated) stands -6.9%.
For the molecule `Cc1ccc(NC(=O)CSCC(=O)N=c2sccn2C)cc1`, the inhibition was -9.96%.
With `Cc1nc2c(c(=O)c3ccccc3n2C)c(=O)n1C1CCCCCC1`, the inhibition is -2.45%.
For `CCc1nc2c(c(=O)c3ccccc3n2C)c(=O)n1C1CCCCCC1`, the inhibition is 6.04%.
Regarding `COc1ccc(OC)c(S(=O)(=O)N2CCCCC2C(=O)O)c1` (configuration not stated), the inhibition is -12.8%.
In the case of `COc1ccccc1N1CCN(CCCCOc2c(OC)cccc2OC)CC1`, the inhibition was 4.13%.
Under `COc1ccccc1OCCCCN1CCN(c2ccccc2OC)CC1` stands -3.03%; under `CN(C)c1cccc2c1c(NC(=O)c1ccc(F)cc1)nn2C`, -5.17%; under `Cc1nc2c(c(=O)[nH]1)C(c1ccc([N+](=O)[O-])cc1)c1c(c3ccccc3oc1=O)O2` (configuration not stated), 4.87%.
In the case of `O=S(=O)(NC1CC(NS(=O)(=O)OCC(Cl)(Cl)Cl)C2CCCCC12)OCC(Cl)(Cl)Cl` (configuration not stated) it was 4.68%; in that of `CCC1Oc2ccc(C)cc2N(CC(=O)N2CCCC2)C1=O` (configuration not stated), 9.77%; in that of `CC1(C)Oc2ccc3ccc(=O)oc3c2/C(=C/O)C1=O`, 2.64%.
`COC1=Cc2c(ccc3ccc(=O)oc23)OC1(C)C`: the inhibition is 1.79%.
`O=C(OCc1nnc(-c2ccc(Cl)cc2)o1)C12CC3CC(CC(O)(C3)C1)C2`: the inhibition is 7.22%.
Under `CCOC(=O)c1cc(C(=O)NC(C)c2ccccc2)c(C)[nH]c1=O` (configuration not stated) stands -4.64%; under `CCOC(=O)c1nnc(-c2ccccc2)nc1Sc1c(Cl)cccc1Cl`, 4.17%; under `CCOC(=O)c1nnc(-c2ccc(C)cc2)nc1Sc1ccccc1Cl`, 13.5%.
Under `CCOC(=O)c1nnc(-c2ccccc2)nc1NC` stands -30.8%; under `CCOC(=O)c1c(NCc2ccccc2)n[nH]c1C`, -5.08%; under `O=C(CCN1C(=O)/C(=C\c2ccccc2Cl)SC1=S)Nc1cccnc1`, 2.83%.
In the case of `CC(=O)C1C2c3ccccc3OC1(C)N=c1s/c(=C/c3cn(C)nc3C)c(=O)n12` (configuration not stated) it was 1.62%; in that of `COC(=O)C1C2c3ccccc3OC1(C)N=c1s/c(=C/c3cn(C)nc3C)c(=O)n12` (configuration not stated), -3.81%; in that of `COc1ccc(-c2cc3ccccc3oc2=O)cc1NC(=O)c1cccnc1`, 4.8%.
As for `COc1ccc(-c2cc3ccccc3oc2=O)cc1NC(=O)c1ccc(Br)o1`, the inhibition was -2.95%.
Under `Cn1c(-c2nonc2N)nc2ccccc21` stands 0.49%; under `COc1ccccc1C(c1c(N)n(C)c(=O)n(C)c1=O)C(C)[N+](=O)[O-]` (configuration not stated), 43.9%.
For the molecule `CC(C(c1cccs1)c1c(N)n(C)c(=O)n(C)c1=O)[N+](=O)[O-]` (configuration not stated), the inhibition is -8.45%.
For the molecule `O=C(CSCc1cc(=O)n2nc(C3CC3)sc2n1)Nc1ccc(F)cc1`, the inhibition is -2.05%.
Under `CC(C)(C)OC(=O)N1CCC(NC(=O)c2[nH]cnc2C(=O)N[C@@H](Cc2ccccc2)C(=O)OCc2ccccc2)CC1` stands -4.13%.
Under `C[C@H](NC(=O)c1nc[nH]c1C(=O)NC1CCN(C(=O)OC(C)(C)C)CC1)C(=O)OCc1ccccc1` stands -4.49%; under `Cc1ccc(NC2CCCN(C(=O)c3cccc4nccnc34)C2)cc1C` (configuration not stated), -9.4%; under `NS(=O)(=O)c1ccc(-c2ccc(/C=C3\SC(=S)N(C4CCS(=O)(=O)C4)C3=O)o2)cc1` (configuration not stated), 0.18%.
Under `NS(=O)(=O)c1ccc(-c2ccc(C=NC3CCS(=O)(=O)C3)o2)cc1` (configuration not stated) stands -12%; under `O=C(CCc1nc2ccccc2c(=O)[nH]1)N1CCN(S(=O)(=O)c2cccc(F)c2)CC1`, -17.1%; under `NC(=O)NC(CC(=O)NCCCc1ccccc1)c1ccc(Cl)cc1` (configuration not stated), 5.17%.

Source of the values: PubChem BioAssay AID449762 (Southern Research Specialized Biocontainment Screening …, 2010).
